Measured values reported in PubChem BioAssay (Tox21).
Several values for one entry are separate records, joined by “and”; a condition that tells them apart may be missing. Equal entries are not always repeated. Results filed as inconclusive are left out. Entries that show only a call come without a potency. Values without a mark were called inactive. Activity calls are given as the source filed them. Calls follow the shape of the dose curve; as a rule, active = well fitted inhibition curve with a large enough effect in the repeat runs; inconclusive = weak or mixed curves, or effect the other way; inactive = no such curve, though single readings can be large or run the other way.
Potency is read from the fitted curve at half-maximal effect.

The compounds below were run against Nuclear receptor subfamily 1 group I member 3 (Homo sapiens) (UniProt Q14994) (assay: qHTS assay to identify small molecule antagonists of the constitutive androstane receptor (CAR) signaling pathway (AID 1224838;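 also: HepG2 cells stably expressing hCAR with CYP2B6 luciferase reporter stimulated by CITCO; nearly all actives have a fitted effect of over 40% in size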)). Conditions: HepG2-CYP2B6-hCAR luciferase, CITCO-stimulated, 24 h; series mostly up to 92.4 µM.
Nuclear receptor subfamily 1 group I member 3 (Homo sapiens), sequence (Q14994 whole entry, looked up): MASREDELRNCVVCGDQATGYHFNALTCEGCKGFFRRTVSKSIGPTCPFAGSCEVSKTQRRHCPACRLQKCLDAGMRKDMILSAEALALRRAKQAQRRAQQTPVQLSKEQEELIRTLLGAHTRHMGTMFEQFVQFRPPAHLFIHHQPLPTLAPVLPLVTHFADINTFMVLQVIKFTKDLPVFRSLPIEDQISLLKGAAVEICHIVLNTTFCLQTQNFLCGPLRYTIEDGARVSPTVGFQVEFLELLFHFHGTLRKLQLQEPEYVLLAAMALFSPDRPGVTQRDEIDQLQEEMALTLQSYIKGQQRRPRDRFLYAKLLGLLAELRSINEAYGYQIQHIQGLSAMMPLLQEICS
Description: U.S. Tox21 Program National Center for Advancing Translational Sciences [NCATS] NIH Chemical Genomics Center [NCGC] U.S. Environmental Protection Agency [EPA] National Institutes of Environmental Health Sciences [NIEHS] National Toxicology Program [NTP] U.S. Food and Drug Administration [FDA] Tox21 Assay Overview: The constitutive androstane receptor (CAR) is a nuclear receptor which regulates multiple drug metabolizing enzymes (DMEs) and transporters. Activating CAR will generally increase the transcription and subsequent translation of CYP2B6 and CYP3A4. These two DMEs represent about 50% of the drug metabolizing potential in the body. When CAR is deactivated, the metabolizing potential in the body will decrease, subsequently increasing the toxicity in the body or lowering the therapeutic potential of a pro-drug. Recently, there have also been studies performed indicating CARs role in energy metabolism and cancer therapy. Therefore, inhibiting CARs activity could have a potential effect on diabetes and cancer. Identifying environmental toxins and compounds which modulate CAR, through the use of the Tox21 10K compound collection, will be an important step in determining the toxicity and potential therapeutic effects these factors will have on the human body.
Tox21 Assay Protocol Summary: A double-stable (hCAR and CYP2B6-2.2kb) transfected cell line, derived from human hepatoma (HepG2) cells, was utilized for the duration of the quantitative high-throughput screens. The HepG2-CYP2B6-hCAR cells suspended in DMEM culture medium supplemented with 10% FBS, 5 ug/mL blasticidin, 0.5 mg/mL geneticin, 100 U/mL penicillin and 100 ug/mL streptomycin were dispensed at 2500 cells/4 uL/well in 1536-well white solid bottom plates using a Multidrop Combi. After the assay plates were incubated at 37 C/5% CO2 for 4 hrs, 23 nL of compounds at 15 concentrations (from 5-48 columns) or positive control (from 1 to 4 columns) were transferred to the assay plates using a Pintool station. One uL of CITCO, was added using a Flying Reagent Dispenser to generate a final concentration of 50 nM CITCO inside each well. After a 24 hr incubation period at 37 C/5% CO2, four uL of ONE-Glo reagent was added into the assay plates using a Flying Reagent Dispenser. After a 30 min incubation period at room temperature, the luminescence intensity in the assay plates was measured using a ViewLux plate reader.
In the case of `Cc1nnc2n1-c1sc(CCc3ccc(CC(C)C)cc3)cc1C(c1ccccc1Cl)=NC2C` (stereo not given), the Potency is reported as “inactive”. In the case of `CC1(C)[C@H](C(=O)OCc2cccc(Oc3ccccc3)c2)[C@@H]1C=C(Cl)Cl`, the Potency is reported as “inactive”. For `ClC1=C(Cl)[C@]2(Cl)[C@@H]3[C@@H](Cl)[C@H]4O[C@H]4[C@@H]3C1(Cl)C2(Cl)Cl`, the Potency was “inactive”. With `Nc1ccc([N+](=O)[O-])cc1` the Potency was “inactive”. With `CCOC(=O)C(O)(c1ccc(Cl)cc1)c1ccc(Cl)cc1` the Potency was “inactive”. For `CO/C=C(/C(=O)OC)c1ccccc1Oc1cc(Oc2ccccc2C#N)ncn1`, the Potency was “inactive”. In the case of `COc1ccc(C(c2ccc(OC)cc2)C(Cl)(Cl)Cl)cc1`, the Potency is reported as “inactive”. For `N#Cc1cc([N+](=O)[O-])ccc1N`, the Potency was “inactive”. In the case of `COc1cc(OC)c(OC)cc1C=O`, the Potency is reported as “inactive”. `CCN(CC)C(=O)Cl` was tested, and the Potency was “inactive”. In the case of `O=C1OC(=O)c2c(Cl)c(Cl)c(Cl)c(Cl)c21`, the Potency is reported as “inactive”. With `O=S(=O)(C(Cl)(Cl)Cl)C(Cl)(Cl)Cl` the Potency was 24.3 µM (active). `Brc1cc(Br)cc(Br)c1` was tested, and the Potency was “inactive”. For `CN1CSC(=S)N(C)C1`, the Potency was 3.84 µM (active) and 7.67 µM (active). `O=C1C(I)=CC(=C(c2cc(I)c(O)c(I)c2)c2ccccc2C(=O)O)C=C1I` was tested, and the Potency was “inactive”. `ClC(Cl)=C(c1ccc(Cl)cc1)c1ccccc1Cl` was tested, and the Potency was “inactive”. For `Cc1cc(C)c(C(=O)P(=O)(c2ccccc2)c2ccccc2)c(C)c1`, the Potency was “inactive”. `O=C(Nc1ccccc1-c1ccc(Cl)cc1)c1cccnc1Cl` was tested, and the Potency was “inactive”. In the case of `Cc1ccc(N(SC(F)(Cl)Cl)S(=O)(=O)N(C)C)cc1`, the Potency is reported as 27.3 µM (active). With `Oc1c(Cl)ccc(Cl)c1Cl` the Potency was “inactive”. `OC(Cc1ccccc1Cl)(Cn1[nH]cnc1=S)C1(Cl)CC1` (stereo not given) was tested, and the Potency was “inactive”. Compound `Cc1ccc2nc3sc(=O)sc3nc2c1` has an activity, negative = inhibition of 67.8% [at 19 µM]. `Nc1ccc(Cl)cc1[N+](=O)[O-]` was tested, and the Potency was “inactive”. With `CNC(=O)Oc1cc(C)c(SC)c(C)c1` the Potency was “inactive”. With `Cc1cc(C(C)(C)c2ccc(O)c(C)c2)ccc1O` the Potency was “inactive”.
